PubChem BioAssay (NCI)
Compounds without any hit were thinned out: in the full panel of roughly 79,000, 15% have a hit. Activity calls are given as the source filed them. Cut-off read from the data, not from the text of the source: active = growth inhibition above about 70%; inactive = the rest.

What was measured:
[1] = NCI Yeast Anticancer Drug Screen. Data for the rad50 strain (AID 155);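 note: 0% = growth of vehicle-only cultures of the same strain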; settings: S. cerevisiae rad50 strain growth inhibition; at 50.0 µM; stronger effect = higher value
Outline: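 A DNA repair-deficient yeast mutant serves as the test organism; compound-induced growth inhibition is calculated against vehicle-treated cells.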

[2] = NCI Yeast Anticancer Drug Screen. Data for the mec2-1 strain (AID 157); settings: S. cerevisiae mec2-1 strain, at 50.0 µM, stronger effect = higher value
Outline: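 Growth inhibition is read against vehicle-treated controls after compound exposure of the mec2-1 yeast strain, which is defective in DNA damage repair or cell cycle control.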

[3] = NCI Yeast Anticancer Drug Screen. Data for the sgs1 mgt1 strain (AID 161);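 note: 0% = growth of cultures given vehicle only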; settings: S. cerevisiae sgs1 mgt1 strain, at 50.0 µM, stronger effect = higher value
Outline: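 Growth of a repair-deficient yeast mutant was monitored after compound treatment and expressed as inhibition relative to vehicle-treated cultures.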

[4] = NCI Yeast Anticancer Drug Screen. Data for the cln2 rad14 strain (AID 165);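 note: 0% = growth equal to vehicle treated cultures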; settings: S. cerevisiae cln2 rad14 strain, at 50.0 µM, stronger effect = higher value
Outline: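 Growth inhibition, relative to vehicle-treated controls, is the read-out. The test organism is a yeast strain with defined genetic alterations, cln2 rad14.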

[5] = NCI Yeast Anticancer Drug Screen. Data for the bub3 strain (AID 167); settings: S. cerevisiae bub3 mutant strain, at 50.0 µM, stronger effect = higher value
Outline: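 Inhibition values come from growth of compound-treated mutant yeast normalised to vehicle-treated controls.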

[6] = NCI Yeast Anticancer Drug Screen. Data for the mlh1 rad18 strain (AID 175); settings: S. cerevisiae mlh1 rad18 strain growth inhibition; at 50.0 µM; stronger effect = higher value
Outline: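 Cells of a genetically altered yeast strain, deficient in DNA damage repair, were treated with compound. Their growth was then compared with that of vehicle-treated cultures to give inhibition.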

Measured: growth inhibition

Cc1c(C)c(C)c(S(=O)(=O)NCCCNS(=O)(=O)c2c(C)c(C)c(C)c(C)c2C)c(C)c1C
inactive: [1] 3.85% | [2] -28.7% | [3] -7.2% | [4] 7.7% | [5] -4.95% | [6] -1.1%

COC1CC(C)OC(OC2C(C)/C=C/C(=O)OC(C)C(COC3OC(C)C(O)C(OC)C3OC)C3OC3/C=C/C(=O)C(C)(O)CC2C)C1O (stereo unspecified)
inactive: [1] 1.55% | [2] -5.25% | [3] 3.55% | [4] 1.5% | [5] 5.25% | [6] 5%

CCN(CC)Cc1cc(Nc2c3ccc([N+](=O)[O-])cc3nc3ccc(OC)cc23)ccc1O
inactive: [2] 60.4% | [3] 56% | [4] 54.5% | [5] 53.9% | [6] 65.3%
active: [1] 83.3%

O=CCS
inactive: [1] -0.2% | [2] 4.85% | [3] -5.6% | [4] -38% | [5] -31.2% | [6] 7.15%

COC1C(/C=[N+](\C)[O-])OC2OC(C)(C)OC21 (stereo unspecified)
inactive: [1] 10.2% | [2] -9.5% | [3] -12.8% | [4] -26.1% | [5] 17.6% | [6] 12.8%

CCOC(=O)CN(C=O)C(C)c1ccccc1 (stereo unspecified)
inactive: [1] 13.1% | [2] 18.4% | [3] 4.4% | [4] 3.7% | [5] 33.6% | [6] 20.9%

COc1nc2[nH]ccc2c(=O)[nH]1
inactive: [1] -23.8% | [2] -25.2% | [3] -31.8% | [4] 3.15% | [5] -11.3% | [6] -11.1%

O=C(O)CCC(=O)c1ccc2c3c(cccc13)CC2
inactive: [1] 22.6% | [2] 0.9% | [3] 15.2% | [4] 46% | [5] 21.5% | [6] 36%

COc1ccc2c(c1)nc1n2C(N)=Nc2ccccc2S1
inactive: [1] 44.5% | [2] 23.8% | [3] 36.2% | [4] 19.9% | [5] 58% | [6] 36.5%

O=C1C(=Cc2ccco2)C(=O)C2CCCCC12 (stereo unspecified)
inactive: [1] 6.8% | [2] -9% | [3] -10.8% | [4] 13% | [5] 2.4% | [6] 13.6%

Cc1ccccc1/C=N/Nc1ccc([N+](=O)[O-])cc1[N+](=O)[O-]
inactive: [1] -2.45% | [2] 13.4% | [3] -1.75% | [4] -35.1% | [5] -25.1% | [6] -11.8%

CCCOc1cc2c(cc1C(C)c1ccc(OCC)cc1)OCO2 (stereo unspecified)
inactive: [1] 36% | [2] -25.8% | [3] -9.3% | [4] 0.9% | [5] -26.8% | [6] -49.8%

O=C1Nc2ccccc2Nc2nc3cccccc-3c21
inactive: [1] 9.85% | [2] -15.2% | [3] -2.4% | [4] 16.8% | [5] -6.6% | [6] -13.8%

Clc1ccccc1/C=C1\c2ccc(Br)cc2-c2cccc[n+]21
active: [1] 92.1% | [2] 95.8% | [3] 95.5% | [4] 91.4% | [5] 93% | [6] 95.7%

CC(C(O)C(F)(F)F)[N+](C)(C)C (stereo unspecified)
inactive: [1] 34.8% | [2] 5.85% | [3] 1.8% | [4] -13.8% | [5] 10.1% | [6] 28%

O=c1c2cccnc2[nH]c2ccc3scnc3c12
inactive: [1] -8.85% | [2] -11.3% | [3] -3.75% | [4] 22.2% | [5] -20.1% | [6] 40.7%

NC(=S)Nc1ccccc1Cl
inactive: [1] -14.3% | [2] -6.2% | [3] 15.6% | [4] -18.1% | [5] -10.8% | [6] 10.6%

CC(=O)C1(C(C)=O)OC2c3ccccc3C=CN2C=C1C=O (stereo unspecified)
inactive: [1] 6.6% | [2] 1.35% | [3] 14.6% | [4] 4.45% | [5] 6.05% | [6] 11.1%

O=[N+]([O-])c1ccc(N=Nc2c(S(=O)(=O)O)cc3cc(S(=O)(=O)O)ccc3c2O)c([N+](=O)[O-])c1
inactive: [1] 24.3% | [2] 0.9% | [3] 30.9% | [4] 31.3% | [5] 32.1% | [6] 20.2%

COC(=O)NC(=Nc1ccc(Oc2ccccc2)cc1NC=O)NC(=O)OC
inactive: [1] 0.15% | [2] -14.8% | [3] -13.6% | [4] 25.4% | [5] 15.9% | [6] 11.5%

O=C(O)CCC(=O)Nc1ccc(Cl)cc1
inactive: [1] 8% | [2] 5.7% | [3] -0.05% | [4] -16.1% | [5] 5.15% | [6] 5.55%

CCC(c1ccc(N(C)C)cc1)c1ccc(N(C)C)cc1
inactive: [1] 3.8% | [2] -48.9% | [3] 1.6% | [4] 8.35% | [5] 0.05% | [6] 4.2%

CCCCSc1nc2c([nH]1)c(=O)n(C)c(=O)n2C
inactive: [1] -0.75% | [2] 2.8% | [3] 4.3% | [4] -34.5% | [5] 22.9% | [6] 1.5%

CCOC(=O)/C(C#N)=C\C1(C)CCC(C)=CO1 (stereo unspecified)
inactive: [1] -1.8% | [2] -8.65% | [3] -7.9% | [4] -31.6% | [5] -4.85% | [6] -3.25%

COc1ccc2cc(C(=O)O)ccc2c1OC
inactive: [1] 1.05% | [2] 1.7% | [3] 27% | [4] 25.1% | [5] -6.3% | [6] -3.85%

O=C(N/C=C(/c1ccccc1)S(=O)Cc1ccccc1)Nc1ccccc1Cl (stereo unspecified)
inactive: [1] -8.45% | [2] -27.6% | [3] 0.85% | [4] -15.2% | [5] -9.7% | [6] -24.9%

CN1CCN(CCNNCCN2CCCC(O)C2)CC1 (stereo unspecified)
inactive: [1] 3.2% | [2] -1.65% | [3] -5.15% | [4] -6.05% | [5] -7.25% | [6] 10.7%

CCOC(=O)CCCOc1ccccc1
inactive: [1] 24.4% | [2] -2.95% | [3] -9.55% | [4] 7.6% | [5] 16.1% | [6] 19.7%

Cn1ncc2c(NCc3ccccc3)nc(Cl)nc21
inactive: [1] 6.5% | [2] -11.2% | [3] 16.4% | [4] -9.9% | [5] 5.85% | [6] 12.9%

CC(C)c1ccc(Cc2ccc(C(C)C)c(NC(=O)C(=O)Cc3cnc4ccccc4n3)c2C(C)C)c(C(C)C)c1NC(=O)C(=O)Cc1cnc2ccccc2n1
inactive: [1] -28.4% | [2] -18.4% | [3] -24.9% | [4] 14.3% | [5] -13.2% | [6] -28.8%

COc1cc(C2c3c(oc4ccccc4c3=O)Oc3oc4ccccc4c(=O)c32)cc(OC)c1O
inactive: [1] -17.4% | [2] 4.65% | [3] 5.25% | [4] 31.9% | [5] -0.3% | [6] -13.1%

CC(C)(C)c1cc(C(=O)O)c2c(c1)C(=O)OC2(c1ccccc1)c1ccccc1C(=O)O (stereo unspecified)
inactive: [1] 29.1% | [2] 7.6% | [3] 5.6% | [4] 9.95% | [5] 8.75% | [6] 31.2%

COc1ccc(-c2csc(N)n2)cc1OC
inactive: [1] 2.15% | [2] -3.9% | [3] 4.4% | [4] -66.7% | [5] -10.4% | [6] 1.9%

CC(C)CCCC(C)C1CCC2C3C(O)CC4CCCCC4(C)C3CCC12C (stereo unspecified)
active: [1] 96.7% | [2] 97.8% | [3] 98% | [4] 95.2% | [5] 95.7% | [6] 97.9%

CCCS(CCC)=NS(=O)(=O)c1ccc(C)cc1
inactive: [1] -6.75% | [2] -0.7% | [3] 0.6% | [4] -0.8% | [5] 11.6% | [6] -9.65%

O=C1C(O)=C(c2ccccc2)C(=O)N1c1ccccc1
inactive: [1] -25.2% | [2] -9.05% | [3] -11.7% | [4] -62.5% | [5] 6.65% | [6] 9.5%

CC1C(=O)OCC2=CCN3CCC(OC(=O)C(C)C1(C)O)C23 (stereo unspecified)
inactive: [1] 2.25% | [2] -15.8% | [3] -3.45% | [4] 8.05% | [5] 0.9% | [6] -32.5%

N#CCCCN1CCOCC1
inactive: [1] 0.8% | [2] -20.9% | [3] -7.9% | [4] 15.7% | [5] 0% | [6] 3.6%

CN(C)/N=C/c1cn(C)c(=O)n(C)c1=O
inactive: [1] 0.15% | [2] 3% | [3] 5.75% | [4] -5.55% | [5] -20.3% | [6] 1.85%

Brc1c2ccccc2cc2ccccc12
inactive: [1] 22% | [2] 29.8% | [3] 25% | [4] -8.8% | [5] 63.4% | [6] 42.6%

CC12CC3C(CC1O2)C3(C)C (stereo unspecified)
inactive: [1] -30.2% | [2] -19.6% | [3] -32.8% | [4] 2.5% | [5] 1.35% | [6] -43.2%
